These results are taken from the supplement of paper PMC6555819.

This test deals with VDR:RXRa (NR concentration 270 nM, RXRa partner concentration 90 nM). Kind of test: PBM binding z-score (relative to random genomic background probes); higher = stronger binding; sequences stand for … in GC…GCGATTGACAGCGTAGAATGAAGG
The protocol: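 Protein-binding microarray (Agilent 4x180K custom design, double-stranded 60-nt probes: 5' GC cap, 34-nt variable region, 24-nt constant primer region; full probe sequence given). Purified or IVT nuclear receptor:RXRα heterodimers (3:1 NR:RXRα, mostly 270:90 nM) or homodimers were incubated for 1 h in PBS with 2% milk and no ligand, then detected with Alexa488 antibodies. Fluorescence from o1-orientation probes (~5 replicates averaged) was converted to z-scores against 500 random hg19 background probes. Variable regions are seed direct-repeat (DR0–DR5) sites, all their single-nucleotide variants and half-site ablations.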
Consider TCTTGTAGATCAAGCAGGTTGAGAAAGCCTGAGT, for which the PBM binding z-score was 0.285.
As for AGAACGAGGGCACGCTGACTTGATAGCAGAGTAG, the PBM binding z-score was determined as 1.02.
With TCGAGTAGGTTAGGCGGGGCATTCAGCCAACATA the figure was 1.43; with TAGCCTAGGTCATTGGGACAGTATAGTACGCATC, 2.35.
With TTACCAAGGTGAGATGAGGTCGTTGATCCAACTC the figure was 4.7.
With ACTCTTAGTTGACTTAGGGCAACCGATACGACGC the figure was 0.416; with ATCTCTGGGTAACAAGTTCAGTGAAAGAGAGGAC, 2.8.
Consider ACAGACAGGTGATGAAGGTAACTTAGGCTATCAT, for which the PBM binding z-score was 0.0593.
With AATACAGGGTCACTAGGCCAGAGCAGGTACGAAT the figure was 4.03.
The same measure for GCGACTGGGGCATCAGCAGCTTACCATAACTTAA: -0.708.
The same measure for CATAGTTGGTCAGGAGGTCACACACCGGATATGA: 3.94; for TCTAGTAGGTTAGTCGGGGCATTCAGCCAACATA: 2.68; for TCTTGTAGATCAACAGGAGGTCAAGAAAGATCGA: 3.14.
Sequence CCTACTGGGCCATGGTCATTGATCAGTCAAAGCA registered a PBM binding z-score of -0.434.
With ATATGTAGGTTAGCTGCGGTCATTCAGACTAGGC the figure was 2.23; with TCATATAGGGAAAAGGTGAAAGTCGGTGTGGTAA, 1.29; with CTCGAAAGGTCGGTTGAGGTGAGTATACGGATAA, 2.14.
Sequence CACACTAGGTCACCGGAAGGTCAAAGTCCGCATG returned a PBM binding z-score of 5.97.
The same measure for CGAACTAGGTCATCCAGGACAGGGAATACATTGA: 4.1; for TTTTGTAGATCAAGCAGGTTAAGAAAGCCTGAGT: 0.649; for CGGAGTAGGTTATGGGGCATTCAGGCAACGGTGA: 0.00597.
The same measure for AATACAGGGTCAATAGGCCAGAGTAGGTACGAAT: 3.64; for ATATGTAGGTTAGCTGGGGTTATTCAGACTAGGC: 3.2.
The same measure for ACTATTAGTTGACTTAGGGCAACCAATACGACGC: 0.354.
In turn, ACTAGCAGGGCAAGTTTGGGTCACTCAAACAAAG had a PBM binding z-score of 1.32.
With CCTTACGGGTCACTCCAGGTTATACCATCGGAGT the figure was 4.19.
In the case of AGTCAAAGTTCAGGACGGGGTAACGTAAAGCACG, the PBM binding z-score was determined as 3.34.
The same measure for AGTCAAAGTTCAGGACGAGGAAACGTAAAGCACG: 2.2; for TCTAGTTGGTCAAAGGTAACACACTCGAAATGCG: 1.7; for TGAATGAGGATAAAGATCAGGGAACGTGGCGTCG: -0.375.
The same measure for CCTACTGGGCCCAAGGTCATTGATTCCAATGCTC: 3; for AGCGAAAGGTCGACGAGGTGAGTATACACCGTTT: 5.23; for CCAGACAGGTAAGAAGGTAACTCAGCCTCGATTA: 0.00354.
The same measure for ATCTCTAGGTAACCAAGTTCGGTGAATGCCGAAC: 1.83; for TCTTGTAGATCAATAGAGGTTAAGGAAGTGCGCT: 1.77; for TCGAGTAGGTTACCAATGGGACATTCAGCTTTCT: -0.0477.
ATCTCTAGGTAACCAAGTTCAGTGATTGCCGAAC: the PBM binding z-score is 4.17.
With GCTAGTAGATCAAGGTTAAGAAAGACTAAGCTAA the figure was -0.00199.
With CCTACTGGGCCATAGGTCATTGATTCCAATGCTC, the PBM binding z-score was 2.17.
The same measure for GCTTACTGGTCAAAGGTTATAGCATGAATAGAAT: 2.42.
